Measured values reported in PubChem BioAssay (EPA / NIEHS).
Activity calls are given as the source filed them. The calls were made as follows: active = hit-call score of the fitted dose curve at least 0.9, where 1 is the maximum; inactive = score below 0.9.

Assay: APR_HepG2_NuclearSize_72hr: Apredica 72-hour HepG2 Assay for Nuclear Size (AID 2282925)
Conditions: high-content imaging, actives raise or lower the signal
Protocol: APR_HepG2_72hr is a cell-based, multiplexed-readout assay that uses HepG2, a human liver cell line, with measurements taken at 72 hours after chemical dosing in a 384-well plate.APR_HepG2_NuclearSize_72hr is one of 10 assay component(s) measured or calculated from the APR_HepG2_72hr assay. It is designed to make measurements of cell phenotype, a form of morphology reporter, as detected with fluorescence intensity signals by HCS Fluorescent Imaging technology.Data from the assay component APR_HepG2_NuclearSize_72hr was analyzed into 1 assay endpoint. This assay endpoint, APR_HepG2_NuclearSize_72hr, was analyzed with bidirectional fitting relative to DMSO as the negative control and baseline of activity. Using a type of morphology reporter, measures of all nuclear dna for gain or loss-of-signal activity can be used to understand the signaling at the nuclear-level. Furthermore, this assay endpoint can be referred to as a primary readout, because this assay has produced multiple assay endpoints where this one serves a signaling function. To generalize the intended target to other relatable targets, this assay endpoint is annotated to the cell morphology intended target family, where the subfamily is organelle conformation.
Cells were treated with dimethyl sulfoxide (DMSO) as a solvent control at a final concentration of 0.5% v/v or with compounds in DMSO with a resulting final DMSO concentration of 0.5% v/v. Compound treatment was done at concentrations of 0.39, 0.78, 1.56, 3.12, 6.24, 12.5, 25, 50, 100, and 200 uM in duplicate on each plate. Cells were treated with compounds for 1, 24, or 72 hr. Carbonyl […] m-chloro-phenylhydrazone (CCCP) and taxol were used as positive controls for mitochondrial function and cytoskeletal stability, respectively; DMSO served as the negative control for this experiment. Cells were fixed by the direct addition of 50 uL formaldehyde in Hank's Balanced Salt Solution (HBSS) to a final concentration of 3.7%. After incubation in the fixation medium for 30 min at room temperature (293-298 K), cells were rinsed twice with HBSS and treated with cell permeabilization buffer (16 uL of 0.5% Triton X-100) for 10 min at room temperature (293-298 K) before labeling. For mitochondrial membrane potential and mitochondrial measurements, pre-fixed cells were incubated with 50 uL of MitoTracker Red CMXRos (Invitrogen) at a concentration of 250 nM for 30 min before fixation. In the remaining cases, post-fixed cells were labeled by incubation with a multiplexed mixture of primary antibodies in HBSS for 60 min at room temperature (293-298 K) to detect immunoreactivity of c-Jun (1:500), phospho-histone H3 (1:100), phospho-histone H2A.x (1:200), p53 (1:400), alpha-tubulin (1:200) and Hoechst 33342 (2 ug/mL). Cells were labeled for multiplexed imaging on two separate plates: a) Hoechst 33342, MitoTracker Red, phospho-histone H3, and alpha-tubulin, and b) Hoechst 33342, phospho-histone H2A.x, and c-Jun. A final rinse with HBSS (50 uL) was performed before analysis. The primary and secondary antibodies for the proteins were phospho-histone H3 (rabbit anti-phospho-histone H3 and FITC-donkey anti-rabbit IgG), phospho-histone H2A.x (mouse anti-phospho-histone H2A.x and FITC-donkey anti-mouse IgG), c-Jun (rabbit anti-phospho-c-Jun and Cy3-donkey anti-rabbit IgG), p53 (sheep anti-p53 and Cy5-donkey anti-sheep IgG), alpha-tubulin (mouse anti-alpha-tubulin and Cy5-donkey anti-mouse IgG). These antibodies are available as the CellCiphr HepG2 assay kit (Millipore).Digital images of each well were captured using a Cellomics ArrayScan VTI (Thermo Scientific Cellomics) (0.8 NA objective, 0.63x optical coupler, and XF-93 filter set) at 20x magnification. The images were acquired using the autofocus feature of the ArrayScan instrument, which entails the following steps. First, the camera focuses on channel 1 (Hoechst 33342), where nuclei are identified. Second, a Z offset of 1 um is used for capturing mitochondria (MitoTracker Red). […]
In the case of `O=C(O)c1ccc2c(c1)nc(C(=O)NC1CCN(C3CC3)CC1)n2Cc1cc(-c2ccc(Cl)s2)on1`, the outcome was “inactive”. For `O=c1[nH]cnc2c1ncn2[C@H]1CC[C@@H](CO)O1`, the outcome was “inactive”. In the case of `C=CCc1cc(S(=O)(=O)c2ccc(O)c(CC=C)c2)ccc1O`, the AC50 was 79.1 µM (active). With `OC(Cn1cncn1)(Cn1cncn1)c1ccc(F)cc1F` the outcome was “inactive”. With `CCCCCCCCCC` the outcome was “inactive”. In the case of `OC[C@H]1O[C@@H]2O[C@H]3[C@H](O)[C@@H](O)[C@@H](O[C@H]4[C@H](O)[C@@H](O)[C@@H](O[C@H]5[C@H](O)[C@@H](O)[C@@H](O[C@H]6[C@H](O)[C@@H](O)[C@@H](O[C@H]7[C@H](O)[C@@H](O)[C@@H](O[C@H]1[C@H](O)[C@H]2O)O[C@@H]7CO)O[C@@H]6CO)O[C@@H]5CO)O[C@@H]4CO)O[C@@H]3CO`, the outcome was “inactive”. With `CC(C)CC(C)O` (stereo not given) the outcome was “inactive”. In the case of `C[C@]12C=CC(=O)C=C1CC[C@H]1[C@@H]3C[C@@H](O)[C@](O)(C(=O)CO)[C@@]3(C)C[C@H](O)[C@@]12F`, the outcome was “inactive”. In the case of `Cc1ncc([C@@H](CCCCCCc2ccc3c(n2)NCCC3)CC(=O)O)cn1`, the AC50 was 0.0398 µM (active). In the case of `c1ccc(C(O[C@@H]2CCCN(CCc3ccc4c(c3)OCO4)C2)c2ccccc2)cc1`, the outcome was “inactive”. In the case of `CCCc1ccccc1`, the outcome was “inactive”. For `CCN(CC)C(=S)SSC(=S)N(CC)CC`, the outcome was “inactive”. In the case of `c1ccc2ncccc2c1`, the outcome was “inactive”. With `CCn1nc(C)c2c1C(=O)NCC(c1ccc(O)cc1)=N2` the outcome was “inactive”. With `NC(=O)N(O)[C@@H]1COc2cc(OCc3ccccc3)ccc21` the outcome was “inactive”. For `COCc1nnc(-c2ccc[n+]([O-])c2)n1-c1c(Cl)c(Cl)cc2[nH]c(=O)c(=O)[nH]c12`, the outcome was “inactive”. With `CCCCCCOC(=O)CC(CC(=O)OCCCCCC)(OC(=O)CCC)C(=O)OCCCCCC` the outcome was “inactive”. In the case of `COS(C)(=O)=O`, the outcome was “inactive”. For `OCc1ccccc1`, the outcome was “inactive”. For `O=S1(=O)CCCO1`, the outcome was “inactive”. For `Cc1ccc(S(=O)(=O)NC(=O)NN2CCCCCC2)cc1`, the outcome was “inactive”. In the case of `NC(=O)N1c2ccccc2C=Cc2ccccc21`, the outcome was “inactive”. For `C=CN1CCCC1=O`, the outcome was “inactive”. In the case of `Cc1nccn1-c1ccc(Sc2cccc(C3(C(N)=O)CCOCC3)c2)cc1`, the outcome was “inactive”. With `C[C@@H](Oc1ccc(CNC(=O)c2cccnc2Oc2ccc3c(c2)OCO3)c(F)c1)C(=O)O` the outcome was “inactive”. For `CCCOc1ccc(S(=O)(=O)N2CCN(CC)CC2)cc1-c1nc2c(CC)n(Cc3ccccn3)nc2c(=O)[nH]1`, the outcome was “inactive”. In the case of `NNC(=O)c1ccncc1`, the outcome was “inactive”. In the case of `Nc1ccn([C@@H]2O[C@H](CO)[C@@H](O)[C@@H]2O)c(=O)n1`, the AC50 was 0.0394 µM (active). With `CC1(C)C(=O)N(Cl)C(=O)N1Cl` the outcome was “inactive”. For `CCOC(N)=O`, the outcome was “inactive”. With `O=C(O)c1cccc(C(=O)O)c1` the outcome was “inactive”. In the case of `OCCOCCOCCO`, the outcome was “inactive”. In the case of `CCCCCCCC/C=C\CCCCCCCC(=O)OC[C@@H](O)[C@H]1OC[C@H](O)[C@H]1O`, the outcome was “inactive”. With `COc1cc(C(C)C)c2c(c1)S(=O)(=O)N(COc1cc(=O)n3cccc(OCCN4CCCCC4)c3n1)C2=O` the outcome was “inactive”. In the case of `CCCCCCCCCCCCCCO`, the outcome was “inactive”. For `CC(C)C(=O)Nc1ccc([N+](=O)[O-])c(C(F)(F)F)c1`, the AC50 was 111 µM (active). In the case of `OCCNCCO`, the outcome was “inactive”. For `CCCCCCCCN(C)C`, the outcome was “inactive”. In the case of `CCCC(CCC)C(=O)O`, the outcome was “inactive”. In the case of `Cn1c(=O)c2[nH]cnc2n(C)c1=O`, the outcome was “inactive”.
